The source of these data is PubChem BioAssay (NCATS).

The structures appear in SMILES notation. Inconclusive results are not listed. A number with no mark means an inactive call. Activity calls are given as the source filed them. The call rests on the fitted dose curve; in most records, active means well fitted inhibition curve with a large enough effect; inconclusive means small, poorly fitted or top-dose-only effect; inactive means flat fitted curve, though single readings scatter.
On the % scale 0 is the no-effect control and ±100 the full control effect.

In one assay the test system is MCC-26. The assay can be described thus: qHTS assay to identify novel small-molecules to repurpose for Merkel cell carcinoma treatment (AID 1296009). Further: nearly all actives have a fitted effect of over 60% in size. The note with it: MCC and control cell lines, CellTiter-Glo viability, 72 h; series mostly up to 46 µM; activity change, negative = cytotoxicity: at the top concentration. The procedure, abridged:
(§1)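 Dose-response viability screen; 72 hr exposure at 37 degree celsius; CellTiter-Glo added, 10 min room temperature, luminescence read; RLUs scaled between no-cell and DMSO wells.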
(In general: Quantitative high-throughput screening tests each substance at several concentrations.)
For the compound `COc1cc(OC)c(OC)cc1C=O`, the Potency entry was “inactive”.
As to `CC(C)N(CCC(C(N)=O)(c1ccccc1)c1ccccn1)C(C)C` (centres undefined), the “activity change, negative = cytotoxicity” value is -5.16%.
Same read-out and setting: the figure for `COc1cccc([C@@]2(O)CCCC[C@@H]2CN(C)C)c1` is 2.75%.
In the case of `O=C(O)CCCc1ccc(N(CCCl)CCCl)cc1`, the Potency result is “inactive”.
Regarding `O=c1oc2ccccc2c(O)c1Cc1c(O)c2ccccc2oc1=O`, the “activity change, negative = cytotoxicity” value was -4.89%.
In the case of `CC(=O)C1CCOC1=O` (centres undefined), the “activity change, negative = cytotoxicity” value is 11.7%.
For `CCOC(=O)CC(SP(=S)(OC)OC)C(=O)OCC` (centres undefined), the Potency entry is “inactive”.
As to `CC(C)(C)NCC(O)c1cc(Cl)c(N)c(C(F)(F)F)c1` (centres undefined), the “activity change, negative = cytotoxicity” value is 0.877%.
Still for that read-out and setting: the figure for `Clc1ccccc1N1CCNCC1` is 2.49%.
As to `NNc1ccccc1`, the “activity change, negative = cytotoxicity” value is 1.36%.
As to `O=C1OC(c2ccc(O)c(S(=O)(=O)O)c2)(c2ccc(O)c(S(=O)(=O)O)c2)c2c(Br)c(Br)c(Br)c(Br)c21`, the “activity change, negative = cytotoxicity” value was 3.91%.
The same measure, in the same setting: with `COc1ccc2c3c1O[C@H]1[C@H](O)CC[C@H]4[C@@H](C2)N(C)CC[C@@]341` the figure was -7.89% [at 92.7 µM]; with `C#CC(O)(C=CCl)CC` (centres undefined), 12.8%.
On the same count and under the same terms, the figure for `C[C@]12CC[C@@H]3c4ccc(OC(=O)N(CCCl)CCCl)cc4CC[C@H]3[C@@H]1CC[C@@H]2OP(=O)(O)O` is 5.58%.
The same measure, in the same setting: the figure for `Oc1ccc(Cl)cc1` is 3.05%.
On to `NC(=O)c1cc([N+](=O)[O-])cc([N+](=O)[O-])c1`, for which the “activity change, negative = cytotoxicity” value is 4.74%.
Still for that read-out and setting: with `O=C1c2ccccc2C(=O)c2ccccc21` the figure was 0.0479% [at 16.1 µM]; with `CN1CC[C@]23c4c5ccc(O)c4O[C@H]2[C@@H](O)CC[C@H]3[C@H]1C5`, -2.93% [at 92.7 µM]; with `C=CCN1C[C@H](C)N([C@H](c2ccc(C(=O)N(CC)CC)cc2)c2cccc(OC)c2)C[C@H]1C`, 1.59%.
Same read-out and setting: with `C[C@]12CC[C@H]3[C@@H](CCC4=CC(=O)CC[C@@H]43)[C@@H]1CC[C@@H]2OC(=O)CCC1CCCCC1` the figure was -9.08%.
For `CN1C(=O)CCS(=O)(=O)C1c1ccc(Cl)cc1` (centres undefined), the Potency result was “inactive”.

For the next assay, the system named is MKL-1. The description is as above. The note with it: MCC and control cell lines, CellTiter-Glo viability, 72 h; series mostly up to 46 µM; activity change, negative = cytotoxicity: at the top concentration. The procedure, abridged:
as §1
Regarding `COc1cc(OC)c(OC)cc1C=O`, the Potency result was “inactive”.
In the case of `CC(C)(N)Cc1ccccc1Cl`, the “activity change, negative = cytotoxicity” value is 1.45%.
In the case of `CC(C)c1cccc(C(C)C)c1O`, the Potency result was “inactive”.
Regarding `CC(C)N(CCC(C(N)=O)(c1ccccc1)c1ccccn1)C(C)C` (centres undefined), the “activity change, negative = cytotoxicity” value is 5.14%.
Regarding `C=CCC1(C(C)CC)C(=O)NC(=O)NC1=O` (centres undefined), the “activity change, negative = cytotoxicity” value was -3.55%.
The same measure, in the same setting: with `COc1cccc([C@@]2(O)CCCC[C@@H]2CN(C)C)c1` the figure was 0.466%; with `C[N+]1(CCF)[C@@H]2CC[C@H]1CC(OC(=O)C(O)(c1ccccc1)c1ccccc1)C2` (some centres undefined), 16.1%; with `CCCCCCCCCC(=O)O[C@H]1CC[C@H]2[C@@H]3CCC4=CC(=O)CC[C@@H]4[C@H]3CC[C@]12C`, -5.64%.
For `O=C(O)CCCc1ccc(N(CCCl)CCCl)cc1`, the Potency result was “inactive”.
For `O=c1oc2ccccc2c(O)c1Cc1c(O)c2ccccc2oc1=O`, the “activity change, negative = cytotoxicity” value was 3.73%.
Same read-out and setting: the figure for `CC(=O)C1CCOC1=O` (centres undefined) is 13.4%.
On the same count and under the same terms, the figure for `O=C(O)c1ccc(=O)[nH]c1` is 6.01%.
Still for that read-out and setting: the figure for `CCOC(=O)CC(SP(=S)(OC)OC)C(=O)OCC` (centres undefined) is -1.14%.
Turning to `CC(C)(C)NCC(O)c1cc(Cl)c(N)c(C(F)(F)F)c1` (centres undefined), the “activity change, negative = cytotoxicity” value was 1.37%.
Same read-out and setting: the figure for `Clc1ccccc1N1CCNCC1` is 0.927%; for `NNc1ccccc1` it is 1.11%.
For the compound `Nc1ccccc1`, the “activity change, negative = cytotoxicity” value is 1.33%.
The same measure, in the same setting: with `O=C1OC(c2ccc(O)c(S(=O)(=O)O)c2)(c2ccc(O)c(S(=O)(=O)O)c2)c2c(Br)c(Br)c(Br)c(Br)c21` the figure was 0.944%.
In the case of `CC(NC(C)(C)C)C(=O)c1cccc(Cl)c1` (centres undefined), the Potency result is “inactive”.
Take `C#CC(O)(C=CCl)CC` (centres undefined): the “activity change, negative = cytotoxicity” value is 4.52%.
The same measure, in the same setting: the figure for `C[C@]12CC[C@@H]3c4ccc(OC(=O)N(CCCl)CCCl)cc4CC[C@H]3[C@@H]1CC[C@@H]2OP(=O)(O)O` is 6.99%; for `O=c1[nH]c2ccccc2n1C1CCNCC1` it is -2.1%; for `Oc1ccc(Cl)cc1` it is 1.46%.
Same read-out and setting: with `NC(=O)c1cc([N+](=O)[O-])cc([N+](=O)[O-])c1` the figure was -7.78%.
Same read-out and setting: with `O=C1c2ccccc2C(=O)c2ccccc21` the figure was 0.663% [at 16.1 µM].
On to `CCc1cc2c(s1)-n1c(C)nnc1CN=C2c1ccccc1Cl`, for which the “activity change, negative = cytotoxicity” value is 4.01%.
Same read-out and setting: with `CN1CC[C@]23c4c5ccc(O)c4O[C@H]2[C@@H](O)CC[C@H]3[C@H]1C5` the figure was -9.66% [at 92.7 µM].
On the same count and under the same terms, the figure for `C=CCN1C[C@H](C)N([C@H](c2ccc(C(=O)N(CC)CC)cc2)c2cccc(OC)c2)C[C@H]1C` is 8.24%; for `COC(=O)[C@@H](N)CCCN/C(N)=N/[N+](=O)[O-]` it is -3.41%.
Take `CC(=O)OCC1=C(C(=O)O)N2C(=O)[C@@H](N)[C@H]2SC1`: the “activity change, negative = cytotoxicity” value was -2.67% [at 16.1 µM].
Same read-out and setting: with `C[C@]12CC[C@H]3[C@@H](CCC4=CC(=O)CC[C@@H]43)[C@@H]1CC[C@@H]2OC(=O)CCC1CCCCC1` the figure was -4.01%.
As to `CN1C(=O)CCS(=O)(=O)C1c1ccc(Cl)cc1` (centres undefined), the Potency result is “inactive”.
With `ClCCN1CCCC1`, the “activity change, negative = cytotoxicity” value is -2.89%.
